Drawing on PubChem BioAssay (NCI), this text covers growth inhibition for 9 molecules.

This is part of a sample that, as a whole, favours compounds with a hit. Of some 79,000 tested, about 15% had one in any assay. A number with no mark means an inactive call. Activity calls are given as the source filed them. Rule as the data show it: active = growth inhibition above about 70%; inactive = the rest.

A short description of test [1]: NCI Yeast Anticancer Drug Screen. Data for the rad50 strain (AID 155).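 Also: 0% = growth of vehicle-only cultures of the same strain.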 Particulars: S. cerevisiae rad50 strain growth inhibition, hits give high values. The method in brief: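 DNA repair mutant yeast, compound exposure, growth read-out; inhibition is taken relative to vehicle.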
Test [2] in a line: NCI Yeast Anticancer Drug Screen. Data for the mec2-1 strain (AID 157). The note with it: S. cerevisiae mec2-1 strain, hits give high values. The method in brief: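 Yeast mec2-1 mutant treated with compound. Readout: growth inhibition vs vehicle controls.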
Test [3] in a line: NCI Yeast Anticancer Drug Screen. Data for the sgs1 mgt1 strain (AID 161).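 Also: 0% = growth of cultures given vehicle only.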 The note with it: S. cerevisiae sgs1 mgt1 strain, hits give high values. The method in brief:
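Inhibition of yeast growth, normalised to vehicle-treated controls, is reported for a strain bearing genetic alterations in DNA damage repair.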

Test [4] can be described thus: NCI Yeast Anticancer Drug Screen. Data for the cln2 rad14 strain (AID 165).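 Also: 0% = growth equal to vehicle treated cultures.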 Particulars: S. cerevisiae cln2 rad14 strain, hits give high values. An outline of the steps:
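cln2 rad14 yeast strain; compound exposure; growth inhibition read vs vehicle controls.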

Test [5] can be described thus: NCI Yeast Anticancer Drug Screen. Data for the bub3 strain (AID 167). The note with it: S. cerevisiae bub3 mutant strain, hits give high values. The method in brief: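 In this screen, a yeast mutant lacking normal mitotic checkpoint function is challenged with compound. Relative growth versus vehicle gives the inhibition value.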
Test [6] can be described thus: NCI Yeast Anticancer Drug Screen. Data for the mlh1 rad18 strain (AID 175). Particulars: S. cerevisiae mlh1 rad18 strain growth inhibition, hits give high values. The method in brief:
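Yeast w/ defined DNA-repair lesions; compound exposure; growth vs vehicle controls → % inhibition.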

Setting [7] is: at 5.0 µM (retest, dose inferred, filed as 0.5).
The mark [8] stands for this setting: at 50.0 µM (retest, dose inferred, filed as 5.0).

Consider `O=C(O)CSc1nnc2c3ccccc3c3ccccc3c2n1`, for which the growth inhibition in test [1] (setting [7]) was -14%; in test [1] (setting [8]), 70% (active); in test [1] (at 50.0 µM), 48%; in test [2] (setting [7]), 6%; in test [2] (setting [8]) it was 46%; in test [2] (at 50.0 µM) it was 30.1%. For the same molecule, the growth inhibition in test [3] (setting [7]) was -2%; in test [3] (setting [8]), 55%; in test [3] (at 50.0 µM), 7.8%; in test [4] (setting [7]), -33%; in test [4] (setting [8]), 65%; in test [4] (at 50.0 µM) it was 47.7%. In addition, the growth inhibition in test [5] (setting [7]) is 17%; in test [5] (setting [8]), 53%; in test [5] (at 50.0 µM), 54.9%; in test [6] (setting [7]), 9%; in test [6] (setting [8]) it was 71% (active); in test [6] (at 50.0 µM) it was 47.1%.

Consider `Cc1ccc(CC2(C(=O)O)Cc3ccc(C)cc3C2)cc1` (configuration not stated), for which the growth inhibition in test [1] (setting [7]) is -1%; in test [1] (setting [8]) it was 100% (active); in test [1] (at 50.0 µM) it was 78.3% (active); in test [2] (setting [7]), -12%; in test [2] (setting [8]), 100% (active); in test [2] (at 50.0 µM) it was 86.3% (active). Moreover, the growth inhibition was -10% in test [3] (setting [7]); 100% (active) in test [3] (setting [8]); 89.3% (active) in test [3] (at 50.0 µM); 1% in test [4] (setting [7]); 100% (active) in test [4] (setting [8]); 91.2% (active) in test [4] (at 50.0 µM). The growth inhibition in test [5] (setting [7]) is 6%; in test [5] (setting [8]) it was 100% (active); in test [5] (at 50.0 µM), 91% (active); in test [6] (setting [7]), 5%; in test [6] (setting [8]), 99% (active); in test [6] (at 50.0 µM), 92.3% (active).

`CC(C)=CCC/C(C)=C/COc1ccc(/C=C2/C(=O)N(O)[C@@H](C)C(=O)N2O)cc1`: the growth inhibition in test [1] (setting [7]) was 51%; in test [1] (setting [8]), 97% (active); in test [1] (at 50.0 µM), 80.8% (active); in test [2] (setting [7]), 52%; in test [2] (setting [8]) it was 98% (active); in test [2] (at 50.0 µM), 78.2% (active). Further, the growth inhibition in test [3] (setting [7]) was 66%; in test [3] (setting [8]), 92% (active); in test [3] (at 50.0 µM), 78.9% (active); in test [4] (setting [7]), 54%; in test [4] (setting [8]), 89% (active); in test [4] (at 50.0 µM), 70.7% (active). The growth inhibition in test [5] (setting [7]) was 68%; in test [5] (setting [8]) it was 97% (active); in test [5] (at 50.0 µM), 83.3% (active); in test [6] (setting [7]), 32%; in test [6] (setting [8]), 96% (active); in test [6] (at 50.0 µM), 79.2% (active).

On to `c1ccc(Cn2nnnc2-c2ccccc2)cc1`, for which the growth inhibition in test [1] (setting [7]) was -151%; in test [1] (setting [8]), -125%; in test [1] (at 50.0 µM), 23.8%; in test [2] (setting [7]), -53%; in test [2] (setting [8]), -43%; in test [2] (at 50.0 µM) it was 43.5%. Further, the growth inhibition in test [3] (setting [7]) was -66%; in test [3] (setting [8]) it was -61%; in test [3] (at 50.0 µM), 1.75%; in test [4] (setting [7]), -55%; in test [4] (setting [8]), -33%; in test [4] (at 50.0 µM) it was 80.5% (active). Further, the growth inhibition was -70% in test [5] (setting [7]); -57% in test [5] (setting [8]); 5.45% in test [5] (at 50.0 µM); -147% in test [6] (setting [7]); -89% in test [6] (setting [8]); 14.3% in test [6] (at 50.0 µM).

Consider `O=C(O)C(Cc1ccc(O)cc1)NC(=O)N(c1ccccc1)c1ccccc1` (configuration not stated), for which the growth inhibition in test [1] (setting [7]) was 0%; in test [1] (setting [8]) it was 38%; in test [1] (at 50.0 µM), 17.2%; in test [2] (setting [7]) it was -11%; in test [2] (setting [8]) it was 52%; in test [2] (at 50.0 µM) it was 25.1%. In addition, the growth inhibition in test [3] (setting [7]) was -205%; in test [3] (setting [8]) it was 79% (active); in test [3] (at 50.0 µM), 30.8%; in test [4] (setting [7]), 3%; in test [4] (setting [8]) it was 39%; in test [4] (at 50.0 µM), 61.6%. Moreover, the growth inhibition in test [5] (setting [7]) is 2%; in test [5] (setting [8]) it was 28%; in test [5] (at 50.0 µM) it was 19%; in test [6] (setting [7]), -4%; in test [6] (setting [8]), 74% (active); in test [6] (at 50.0 µM) it was 28.5%.

Regarding `Cc1ccc2nc(C[n+]3cccc4ccccc43)ccc2c1`, the growth inhibition was 96% (active) in test [1] (setting [7]); 99% (active) in test [1] (setting [8]); 88.8% (active) in test [1] (at 50.0 µM); 95% (active) in test [2] (setting [7]); 100% (active) in test [2] (setting [8]); 81.1% (active) in test [2] (at 50.0 µM). Moreover, the growth inhibition was 88% (active) in test [3] (setting [7]); 99% (active) in test [3] (setting [8]); 99.4% (active) in test [3] (at 50.0 µM); 92% (active) in test [4] (setting [7]); 98% (active) in test [4] (setting [8]); 99% (active) in test [4] (at 50.0 µM). Also, the growth inhibition is 96% (active) in test [5] (setting [7]); 99% (active) in test [5] (setting [8]); 99.7% (active) in test [5] (at 50.0 µM); 96% (active) in test [6] (setting [7]); 99% (active) in test [6] (setting [8]); 99.5% (active) in test [6] (at 50.0 µM).

In the case of `CN1CCN(CC(C(=O)O)(c2ccccc2)c2ccccc2)CC1`, the growth inhibition was -1% in test [1] (setting [7]); 2% in test [1] (setting [8]); -1.85% in test [1] (at 50.0 µM); 3% in test [2] (setting [7]); -5% in test [2] (setting [8]); 5.05% in test [2] (at 50.0 µM). Moreover, the growth inhibition in test [3] (setting [7]) was -3%; in test [3] (setting [8]), 0%; in test [3] (at 50.0 µM), -16.6%; in test [4] (setting [7]), 4%; in test [4] (setting [8]), -1%; in test [4] (at 50.0 µM) it was 14.2%. For the same molecule, the growth inhibition in test [5] (setting [7]) is 0%; in test [5] (setting [8]), -5%; in test [5] (at 50.0 µM), 59.5%; in test [6] (setting [7]) it was -1%; in test [6] (setting [8]) it was -4%; in test [6] (at 50.0 µM), -13.2%.

Regarding `Nc1ccc2nc(Nc3ccc(Cl)c(Cl)c3)cnc2c1`, the growth inhibition was -17% in test [1] (setting [7]); 97% (active) in test [1] (setting [8]); 85.7% (active) in test [1] (at 50.0 µM); -1% in test [2] (setting [7]); 97% (active) in test [2] (setting [8]); 86.5% (active) in test [2] (at 50.0 µM). The growth inhibition was 7% in test [3] (setting [7]); 97% (active) in test [3] (setting [8]); 87.7% (active) in test [3] (at 50.0 µM); 14% in test [4] (setting [7]); 97% (active) in test [4] (setting [8]); 87.2% (active) in test [4] (at 50.0 µM). Moreover, the growth inhibition is 28% in test [5] (setting [7]); 95% (active) in test [5] (setting [8]); 83.8% (active) in test [5] (at 50.0 µM); 25% in test [6] (setting [7]); 87% (active) in test [6] (setting [8]); 80.8% (active) in test [6] (at 50.0 µM).

As for `CSC(=S)N/N=C\C(O)C(O)C(O)C(O)CO` (configuration not stated), the growth inhibition in test [1] (setting [7]) was -2%; in test [1] (setting [8]) it was 9%; in test [1] (at 50.0 µM), 97.6% (active); in test [2] (setting [7]), -2%; in test [2] (setting [8]), 0%; in test [2] (at 50.0 µM) it was 95.8% (active). Moreover, the growth inhibition is -2% in test [3] (setting [7]); 1% in test [3] (setting [8]); 95.2% (active) in test [3] (at 50.0 µM); 0% in test [4] (setting [7]); 0% in test [4] (setting [8]); 70.3% (active) in test [4] (at 50.0 µM). The growth inhibition in test [5] (setting [7]) is -1%; in test [5] (setting [8]) it was -2%; in test [5] (at 50.0 µM), 96.3% (active); in test [6] (setting [7]), -2%; in test [6] (setting [8]), 9%; in test [6] (at 50.0 µM), 97.8% (active).
